# High-throughput results as filed in PubChem.
# Keap1 Nrf2 FP: inhibitors of human Keap1-Nrf2 protein-protein interaction. inhibition, % at 9.4 µM. 340,000 compounds, 0.15% hits. Keap1 Kelch-Nrf2 peptide fluorescence polarization, 1536-well; in the data active means inhibition above about 12%;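 further: human Keap1 Kelch domain with fluorescein labeled Nrf2 9mer peptide probe; 0% = neutral control wells and 100% = peptide positive control; higher means more block of Keap1 binding to Nrf2 peptide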
# Target sequence (Q14145 whole entry, looked up, the tested form may be a part): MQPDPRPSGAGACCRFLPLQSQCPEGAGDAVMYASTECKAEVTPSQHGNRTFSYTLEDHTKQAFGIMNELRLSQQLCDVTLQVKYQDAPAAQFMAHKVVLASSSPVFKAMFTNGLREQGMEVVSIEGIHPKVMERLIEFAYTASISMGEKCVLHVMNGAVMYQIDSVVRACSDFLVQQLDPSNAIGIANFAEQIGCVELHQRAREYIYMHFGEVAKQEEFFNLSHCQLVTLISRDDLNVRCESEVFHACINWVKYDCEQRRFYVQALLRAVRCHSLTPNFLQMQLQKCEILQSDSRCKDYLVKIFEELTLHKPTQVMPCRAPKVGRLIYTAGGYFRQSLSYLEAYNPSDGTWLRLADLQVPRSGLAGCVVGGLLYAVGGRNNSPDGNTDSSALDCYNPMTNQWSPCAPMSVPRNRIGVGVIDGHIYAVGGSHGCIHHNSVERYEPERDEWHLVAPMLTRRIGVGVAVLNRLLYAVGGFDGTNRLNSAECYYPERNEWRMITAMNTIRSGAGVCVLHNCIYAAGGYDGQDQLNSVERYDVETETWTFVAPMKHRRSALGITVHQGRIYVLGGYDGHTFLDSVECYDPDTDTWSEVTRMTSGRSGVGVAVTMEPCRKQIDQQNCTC
# CRFBP-R2 agonist: CRF-BP/CRF-R2 complex agonism; HEK293 CRF-R2/CRF-BP, calcium dye fluorescence (FLIPR); percent of saturating CRF peptide response; activation, % at 13.2 µM; 350,000 compounds, 0.46% hits; AID 588473;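 active means activation of at least 50%, plus an integration ratio under a set limit after plate pattern correction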;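 further: plate controls were neutral control wells without compound for no effect and CRF at EC100 for full effect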
# C-LANA FP: inhibitors of KSHV LANA C-terminal domain DNA binding. inhibition, % at 9 µM. MBP-C-LANA/FAM-LBS DNA binding, fluorescence polarization. AID 504423. 340,000 compounds, 0.078% hits;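 active means highest replicate inhibition at or above 60% at 9 µM, even if other replicates fall short; inactive means all replicates below 60% inhibition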;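 further: 0% = neutral control wells and 100% = 4 µM acridine orange control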
# cardiac RTF act: cardiac RTF calcium sensitization; IANBD-labeled TnC RTF fluorescence at EC20 calcium; 0% EC20 calcium, 100% full calcium; activation, % at 7.2 µM; 340,000 compounds, 0.24% hits;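 active means activation above the mean over all tested compounds plus 3 SD, cut at about 30% in these data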;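 further: rise in fluorescence read as greater calcium sensitivity of cardiac thin filaments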
# Cardiac RTF inh: cardiac RTF calcium desensitization; P19429+P45379; IANBD-labeled cardiac RTF, Ca2+ fluorescence; inhibition, % at 7.15 µM; 340,000 compounds, 0.12% hits; AID 493244;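 active means inhibition above the mean inhibition of all tested compounds plus 3 SD, cut at about 17% in these data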;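 further: assay run at fixed EC70 calcium of 1.6 mM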
# CRFR2-BP antag: CRF-BP/CRF-R2 complex antagonism; HEK293 CRF-R2/CRF-BP, CRF-induced calcium fluorescence; inhibition, % at 11.8 µM; 350,000 compounds, 0.59% hits; AID 588475;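 active means inhibition of the ligand-induced calcium signal above about 50% at the single tested concentration, limit read from the data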
# * = called active by the depositor; x = no result shown. Shown are actives, neighbours in structure and some others; about 1.3% of the full set was active somewhere.
SMILES,Keap1 Nrf2 FP,CRFBP-R2 agonist,C-LANA FP,cardiac RTF act,Cardiac RTF inh,CRFR2-BP antag
COc1cc2c(c(OC)c1O)C(=O)CO2,-5,1,1,5,-3,2
COc1ccc(CCNC(=O)CCCCC(=O)NCCc2ccc(OC)c(OC)c2)cc1OC,-2,-1,-1,4,1,2
c1ccc(CCn2nnnc2CN2CCCc3ccccc32)cc1,2,68*,-1,9,-14,-17
O=C(ON=C1CCN(c2ccc([N+](=O)[O-])cc2)CC1)c1ccccc1,0,-2,0,-1,0,64*
CCC/C(C#Cc1cc(OC)cc(OC)c1)=C1/c2ccccc2C(=O)N1c1ccccc1,-4,1,1,8,-5,7
COc1ccc(Nc2nc(Cl)nc(NCc3ccco3)n2)c(OC)c1,3,-2,-1,4,-10,56*
O=c1c(Cl)c(N2CCN(c3ccccc3)CC2)cnn1C12CC3CC(CC(C3)C1)C2,-5,0,-1,-5,1,-16
COC(=O)c1sc(NC(=O)c2cc(-c3ccccc3)nc3ccccc23)c(C#N)c1C,1,54*,1,1,-1,21
COc1cc(/C=C2\SC(=O)N(CC(=O)Nc3ccccc3F)C2=O)cc(Cl)c1O,0,169*,0,-1,-3,-150
Cc1ccccc1NS(=O)(=O)c1ccc2c3c(cccc13)C(=O)N2C,3,-1,0,-7,4,-4
Cc1onc(-c2ccccc2Cl)c1C(=O)NCc1ccc(N2CCCC2=O)cc1,-2,11,0,2,-5,57*
Cc1ccc(NC(=O)CCc2nnc3ccc(NCc4ccco4)nn23)nc1,-4,0,1,3,-6,2
CCOC(=O)C(CCCCCCC(NC(C)=O)(C(=O)OCC)C(=O)OCC)(NC(C)=O)C(=O)OCC,-3,0,0,83*,0,-6
CN(C)S(=O)(=O)c1ccc(N2CCCC2)c(C(=O)NC2(C)CCS(=O)(=O)C2)c1 (centres undefined),2,0,0,1,-12,-4
N#Cc1c2nc3ccccc3nc2n2cc(NC(=O)c3ccc(F)cc3)ccc12,-3,55*,12,10,-17,-83
COc1ccc2c(=O)c3c(=O)n(Cc4ccco4)c(-c4ccccc4)nc3oc2c1,-1,0,1,1,4,2
COc1ccccc1N1CCN(CC(=O)Nc2ccc(C)c(F)c2)CC1,-1,-1,-3,-1,-10,8
CC1(C)c2ccccc2N(CC(N)=O)C12C=Cc1ccccc1O2 (centres undefined),-5,-1,1,-1,0,-6
Cc1ccc(-c2nnc(NCc3nc4ccccc4[nH]3)c3ccccc23)cc1S(=O)(=O)N1CCOCC1,-7,0,-3,-5,-7,36
S=C(NCCc1ccccc1)N1CCC2CC1c1c(Cl)cccc12 (centres undefined),x,2,x,x,x,51*
Cc1ccc2c([N+](=O)[O-])c(C)ccc2n1,-4,4,-1,12,-24,-2
CCCCCCn1c(=O)c(F)cn(Cc2ccc(OC)c([N+](=O)[O-])c2)c1=O,0,-2,3,2,-21,59*
c1ccc2c(c1)OCCOCCOCCOCCOCCOc1ccccc1OCCOCCOCCO2,-8,60*,0,6,-9,99*
C=CC(COCc1ccccc1)N([C@@H](Cc1ccccc1)C(=O)OC)S(=O)(=O)c1ccccc1Br (some centres undefined),3,0,0,-7,-4,-2
CCOc1cc(C(c2c(C)[nH][nH]c2=O)c2c(C)[nH][nH]c2=O)ccc1OS(=O)(=O)c1ccccc1,-1,-1,1,3,-12,7
SMILES,Keap1 Nrf2 FP,CRFBP-R2 agonist,C-LANA FP,cardiac RTF act,Cardiac RTF inh,CRFR2-BP antag
Cc1cccc(C(=O)NC2CC3CCCC(C2)N3S(=O)(=O)c2ccccc2)c1 (centres undefined),-1,-1,-2,-2,-9,12
CCCCCOC(=O)CSc1nnc(-c2cc(OC)c(OC)c(OC)c2)o1,3,1,-1,2,-1,-3
COc1ccc(C2C(C#N)=C(N)Oc3cc(O)ccc32)cc1 (centres undefined),2,2,1,-2,4,-7
COc1ccc(CCNC(=O)C(CCC(N)=O)NS(=O)(=O)c2ccc(Cl)cc2)cc1OC (centres undefined),-5,1,0,-1,-3,6
NS(=O)(=O)c1ccc(NC(=O)c2cccc3ccccc23)cc1,2,0,1,8,-3,9
Cn1cccc1/C=C1\CCC/C(=C\c2cccn2C)C1=O,-134,155*,-12,181*,-310,-185
O=C(NCCc1ccccc1)C1c2ccccc2C(=O)N1C1CC1 (centres undefined),0,1,6,2,0,-2
COc1cc(CN2CCCCC2)ccc1OCc1ccccc1,1,-1,-1,-1,-4,5
N#Cc1c(Cl)nsc1NC(=O)c1ccccc1,-5,47,1,4,-2,56*
N=c1c(S(=O)(=O)c2ccccc2)cc2c(=O)n3ccccc3nc2n1Cc1ccco1,-2,89*,1,0,-13,7
O=[N+]([O-])/C=C\c1ccc(N2CCCC2)c(F)c1,-15,106*,-1,5,-7,-89
Cc1[nH]n(C(N)=S)c(=O)c1N=Nc1cc(-c2ccc(Br)cc2)[nH]n1,-4,1,-1,x,x,80*
CCOC(=O)c1sc(NC(=O)CSc2n[nH]c(-c3ccncc3)n2)c(C#N)c1C,0,-5,0,0,-8,70*
COCCNC(=S)N1CCc2cc(OC)c(OC)cc2C1COc1cc(C)cc(C)c1 (centres undefined),-5,0,1,4,-14,86*
CN(/N=C/c1ccc(Cl)cc1Cl)c1ncc(Cl)cc1C(F)(F)F,3,-1,1,3,3,63*
COc1ccc(-c2nc3c(c(=O)c4ccccc4n3C)c(=O)n2Cc2ccccc2)cc1,3,53*,1,3,-2,-37
N#C/C(=N\Nc1ccc([N+](=O)[O-])cc1)C(N)=S,-6,12,-6,-12,9,57*
CCN1/C(=C/c2ccc3cc(C)cc(C)c3[n+]2CC)Sc2cc(C)ccc21,-24,182*,-55,66*,-139,-206
CCN(C(=O)c1ccccc1)c1ccc([N+](=O)[O-])cc1,-5,-4,0,0,-1,-5
CCC(C)(C)NC(=O)CC(c1ccc(OC)cc1)n1cccc1 (centres undefined),-1,0,-1,6,-6,0
O=C(CCCc1ccccc1)N1CCN(c2ccc([N+](=O)[O-])cc2)CC1,0,-3,0,-4,2,68*
